DAX1 inh-1 = blocks DAX1 repression of SF-1 activated StAR promoter; HEK293T StAR-luciferase reporter, SF-1/DAX-1 repression relief; inhibition, % at 6.8 µM; 370,000 compounds, 1.1% hits; AID 652010;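 active = inhibition above the mean over all tested compounds plus 3 SD, cut at about 3.6% in these data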;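 also: 0% = DAX-1 cells with DMSO and 100% = cells lacking DAX-1 with DMSO; higher inhibition means more luminescence from relief of DAX-1 repression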
ssDAF-12 act = activates DAF-12 receptor from parasite S. stercoralis | 370,000 compounds, 1% hits | activation, % at 6.8 µM | HEK293 ssDAF-12/GRIP1 lit1-tk-luc reporter, luminescence; % of 3 µM dafachronic acid response;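 active = activation above the mean over all tested compounds plus 3 SD, cut at about 0.9% in these data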;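 also: 0% = DMSO-only wells and 100% = 3 µM delta7-dafachronic acid wells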
hcDAF12 agonist = activators of H. contortus DAF-12 nuclear receptor; AID 652067; activation, % at 6.8 µM; HEK293 hcDAF-12 lit1-tk-luc reporter, luminescence; 0% DMSO, 100% Δ7-dafachronic acid; 370,000 compounds, 1.4% hits;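 active = activation above the mean of all tested compounds plus 3 SD, cut at about 5.5% in these data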;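 also: 100% = response to 3 µM Δ7-dafachronic acid high control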
hgDAF-12 ag = activates the H. glycines DAF-12 receptor ligand-binding domain | 370,000 compounds, 1.8% hits | HEK293 GAL4-hgDAF12 UAS-luciferase reporter, agonist luminescence; normalized to butyrate control | activation, % at 6.8 µM;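 active = activation above a cutoff set at the mean of all screened compounds plus 3 SD, cut at about 10% in these data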;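 also: 0% = DMSO wells and 100% = sodium butyrate wells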
DAX1 inh-2 = inhibitors of human orphan nuclear receptor DAX1 (NR0B1). HEK293 Gal4-DAX1 luciferase reporter, luminescence. 340,000 compounds, 0.99% hits. inhibition, % at 6.75 µM. AID 504766. P51843;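 active = inhibition above the mean over all tested compounds plus 3 SD, cut at about 4.2% in these data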;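 also: 0% = DAX1-transfected cells with DMSO and 100% = empty-vector control cells with DMSO; inhibition shows as a rise in luminescence from relieved DAX1 repression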
Target sequence (P51843 207-470 limits assumed): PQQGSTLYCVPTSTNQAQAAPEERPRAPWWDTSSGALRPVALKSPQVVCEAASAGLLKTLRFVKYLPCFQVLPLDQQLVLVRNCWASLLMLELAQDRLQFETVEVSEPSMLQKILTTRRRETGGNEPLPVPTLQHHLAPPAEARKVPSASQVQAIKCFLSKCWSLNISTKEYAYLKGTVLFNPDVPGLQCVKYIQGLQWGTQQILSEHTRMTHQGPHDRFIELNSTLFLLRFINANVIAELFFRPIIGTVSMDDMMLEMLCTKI
DAX1 conf = confirmation of human DAX1 (NR0B1) inhibitors; inhibition, % at 6.8 µM; 2,400 compounds, 87% hits; shares compounds with DAX1 inh-1; HEK293T StAR-promoter luciferase reporter, SF-1/DAX-1 repression; AID 652134;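 active = inhibition above the average of every tested compound plus 3 SD, cut at about 3.8% in these data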;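 also: 0% = DAX-1 cells with DMSO and 100% = no DAX-1 control cells with DMSO; active compounds raise luminescence by relieving repression of the StAR reporter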
Target sequence (P51843 whole entry, looked up): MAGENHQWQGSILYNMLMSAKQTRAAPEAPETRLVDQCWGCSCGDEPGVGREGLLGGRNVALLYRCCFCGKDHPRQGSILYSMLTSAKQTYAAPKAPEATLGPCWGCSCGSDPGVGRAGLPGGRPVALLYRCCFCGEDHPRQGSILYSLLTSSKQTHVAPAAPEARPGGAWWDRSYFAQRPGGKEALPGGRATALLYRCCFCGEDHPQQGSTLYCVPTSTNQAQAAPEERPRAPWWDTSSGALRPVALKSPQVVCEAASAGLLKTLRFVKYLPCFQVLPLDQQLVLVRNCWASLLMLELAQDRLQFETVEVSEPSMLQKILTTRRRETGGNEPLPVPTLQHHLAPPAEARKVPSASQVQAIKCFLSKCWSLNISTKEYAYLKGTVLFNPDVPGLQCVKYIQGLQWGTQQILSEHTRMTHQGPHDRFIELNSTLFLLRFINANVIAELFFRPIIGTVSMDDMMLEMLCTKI
SF1 AF2mut Luc = counter-screen for DAX1 inhibitors: nonselective inhibitors with SF-1 AF2 mutant; 2,400 compounds, 78% hits; inhibition, % at 6.8 µM; HEK293 StAR-luciferase, luminescence; shares compounds with DAX1 inh-1; AID 652136;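 active = inhibition above the mean of all tested compounds plus 3 SD, cut at about 3% in these data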;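 also: 0% = DAX-1 transfected cells with DMSO and 100% = cells without DAX-1 with DMSO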
Starred values were filed as active, the others as inactive. In the library only some 4.1% were active in any assay of this set; here they are far more common.

What do the screens show for `Cc1noc(C)c1C(=O)Nc1nc2ccc(Cl)cc2s1`?
DAX1 inh-1: 5.5*; ssDAF-12 act: -0.3; hcDAF12 agonist: -0.6; hgDAF-12 ag: 2.6; DAX1 inh-2: 0.7; DAX1 conf: 2.4; SF1 AF2mut Luc: 2.7

How did C[C@@H]1CNC(=O)c2c(C(=O)N(C)Cc3ccccc3)ncn21 do in these assays?
DAX1 inh-1: 0.3; ssDAF-12 act: 0.0; hcDAF12 agonist: 0.7; hgDAF-12 ag: 3.0

What do the screens show for `COc1ccc(C(O)c2ncc(-c3ccccc3F)[nH]2)cc1` (centres undefined)?
DAX1 inh-1: 0.0; ssDAF-12 act: -0.5; hcDAF12 agonist: 0.2; hgDAF-12 ag: 5.9

What do the screens show for `CCC(C)(C)C1CCC(=NNC(=O)c2ccoc2C)CC1` (centres undefined)?
DAX1 inh-1: 4.7*; ssDAF-12 act: 0.3; hcDAF12 agonist: 3.5; hgDAF-12 ag: 17.6*; DAX1 inh-2: 0.6; DAX1 conf: 2.3; SF1 AF2mut Luc: 3.1*

How did CN(C)/C=N/c1sc2c(c1C#N)CCCC2 do in these assays?
DAX1 inh-1: 1.0; ssDAF-12 act: -1.0; hcDAF12 agonist: 0.7; hgDAF-12 ag: 7.7; DAX1 inh-2: 0.5

What do the screens show for `CCc1cccc(Nc2cc(C)n(-c3cccc(CC)c3)c(=O)c2)c1`?
DAX1 inh-1: 1.1; ssDAF-12 act: -0.8; hcDAF12 agonist: -1.5; hgDAF-12 ag: 3.6

What do the screens show for `COc1ccc(C(=O)OCCCN(C)C2CN(Cc3cn(Cc4ccc([N+](=O)[O-])cc4)nn3)S(=O)(=O)C2)cc1OC` (centres undefined)?
DAX1 inh-1: -3.5; ssDAF-12 act: -1.4; hcDAF12 agonist: -0.6; hgDAF-12 ag: -3.1

How did CN(Cc1ccccc1)C(=O)OCc1cn(Cc2c(F)cccc2F)nn1 do in these assays?
DAX1 inh-1: 0.3; ssDAF-12 act: -0.9; hcDAF12 agonist: -3.2; hgDAF-12 ag: -0.9

Results for COC(=O)c1cccc(Cn2ccc3ccc(-c4ccc5ccn(C(=O)c6ccccc6)c5c4)cc32)c1 ?
DAX1 inh-1: -0.6; ssDAF-12 act: -0.9; hcDAF12 agonist: -1.8; hgDAF-12 ag: -2.6

Results for Cc1ccc2c(Cl)c(C(=O)NC3CC3)sc2c1 ?
DAX1 inh-1: 5.9*; ssDAF-12 act: -0.3; hcDAF12 agonist: 0.5; hgDAF-12 ag: 6.3; DAX1 inh-2: 1.9; DAX1 conf: 4.4*; SF1 AF2mut Luc: 2.0

What do the screens show for `C=CCNc1nc(NCc2ccc(NC(C)=O)cc2)c2sc(-c3ccccc3)cc2n1`?
DAX1 inh-1: 6.4*; ssDAF-12 act: 2.0*; hcDAF12 agonist: 0.6; hgDAF-12 ag: 12.1*; DAX1 conf: 7.8*; SF1 AF2mut Luc: 5.7*

What do the screens show for `CCCCc1nc2cc(C(=O)NCc3ccccn3)ccc2o1`?
DAX1 inh-1: 0.2; ssDAF-12 act: -0.8; hcDAF12 agonist: 0.3; hgDAF-12 ag: 0.2; DAX1 inh-2: 1.2

Results for O=C(NN=Cc1ccc2c(c1)OCO2)c1ccccc1 ?
DAX1 inh-1: 5.3*; ssDAF-12 act: 0.7; hcDAF12 agonist: 6.0*; hgDAF-12 ag: 9.6; DAX1 inh-2: 3.2; DAX1 conf: 11.3*; SF1 AF2mut Luc: 5.8*

What do the screens show for `CC(=O)c1c(C)[nH]c(C(=O)Nc2ccccn2)c1C`?
DAX1 inh-1: 7.5*; ssDAF-12 act: -0.1; hcDAF12 agonist: 2.0; hgDAF-12 ag: 7.5; DAX1 inh-2: 0.3; DAX1 conf: 9.1*; SF1 AF2mut Luc: 6.3*

What do the screens show for `O=C(NCc1ccc(C(F)(F)F)cc1)O[C@H]1CC[C@@]23CCCN2C(=O)CCC[C@H]3C1`?
ssDAF-12 act: -1.9; hcDAF12 agonist: -0.8; hgDAF-12 ag: -3.7

How did c1ccc(Cn2cc(CCOCc3ccccn3)c3ccccc32)cc1 do in these assays?
DAX1 inh-1: 4.9*; ssDAF-12 act: 0.9*; hcDAF12 agonist: 2.3; hgDAF-12 ag: 8.7; DAX1 conf: 2.4; SF1 AF2mut Luc: 1.6

Results for Cc1cccnc1NC(=O)COc1ccc2c(c1)CCC2 ?
DAX1 inh-1: 6.1*; ssDAF-12 act: 1.0*; hcDAF12 agonist: 0.8; hgDAF-12 ag: 9.1; DAX1 inh-2: 0.2; DAX1 conf: 4.7*; SF1 AF2mut Luc: 1.6

How did CCOC(=O)c1nn(-c2ccc3c(c2)OCCO3)cc1O do in these assays?
DAX1 inh-1: 8.0*; ssDAF-12 act: -0.6; hcDAF12 agonist: 3.0; hgDAF-12 ag: 12.9*; DAX1 inh-2: -0.2; DAX1 conf: 9.7*; SF1 AF2mut Luc: 5.7*

What do the screens show for `COC(=O)[C@]12C[C@H](CC(=O)NCCC(C)C)C(=O)N(Cc3cccc4ccccc34)C1=C[C@H](C(C)(C)C)O[C@@H]2C`?
DAX1 inh-1: -0.2; ssDAF-12 act: -1.5; hcDAF12 agonist: -0.3; hgDAF-12 ag: 2.8

Results for C[C@H](O)[C@@H]1C(=O)N2CCc3c([nH]c4ccccc34)[C@@H]2C[C@@H]1N(C)Cc1ccc(Cl)cc1 ?
DAX1 inh-1: 6.2*; ssDAF-12 act: -0.9; hcDAF12 agonist: 1.5; hgDAF-12 ag: 2.9; DAX1 inh-2: 0.2; DAX1 conf: 0.5; SF1 AF2mut Luc: 0.2

How did Cc1ccc2nc(-c3cccc(Br)c3)c(CC3CCCCC3)n2c1 do in these assays?
DAX1 inh-1: 6.4*; ssDAF-12 act: -0.2; hcDAF12 agonist: 4.9; hgDAF-12 ag: 12.8*; DAX1 conf: 5.1*; SF1 AF2mut Luc: 5.6*

How did CCOC(=O)c1c(C)[nH]c(C(=O)OCc2ccc(F)cc2)c1C do in these assays?
DAX1 inh-1: 5.7*; ssDAF-12 act: -0.6; hcDAF12 agonist: 2.6; hgDAF-12 ag: 7.9; DAX1 inh-2: 2.7; DAX1 conf: 7.5*; SF1 AF2mut Luc: 5.8*

Results for CNC(=O)CCc1nc(-c2ccc(C(C)C)cc2)no1 ?
ssDAF-12 act: -0.1; hcDAF12 agonist: 0.5; hgDAF-12 ag: 5.4

How did Cc1cc(C)cc(NC2=CC(=O)CC(c3ccco3)C2)c1 (centres undefined) do in these assays?
DAX1 inh-1: -0.6; ssDAF-12 act: -0.8; hcDAF12 agonist: 1.9; hgDAF-12 ag: -1.2; DAX1 inh-2: 2.4

What do the screens show for `C=CC[C@@H](CC(=O)N(CCO)Cc1ccccc1)C(=O)N[C@@H](C)COC(=O)[C@@H](CC=C)Cc1ccc(F)cc1`?
DAX1 inh-1: -1.4; ssDAF-12 act: -1.7; hcDAF12 agonist: -2.9; hgDAF-12 ag: -4.0; DAX1 inh-2: -0.1

Results for C=CCNC(=O)CN(C(=O)Cc1ccc(Cl)cc1)c1cccc(Br)c1 ?
DAX1 inh-1: -0.4; ssDAF-12 act: -0.8; hcDAF12 agonist: -0.8; hgDAF-12 ag: -3.1

From PubChem BioAssay
